# Compound activity (PubChem)
# A selection: hits, their analogues and other compounds. The true share with any hit is near 11%.
# G9a inh: qHTS Assay for Inhibitors of Histone Lysine Methyltransferase G9a | Potency, µM (series often up to 102 µM), inactives show top-dose activity, negative = inhibition, actives largely listed as inhibitors | 8.8% of 350,000 active | G9a H3K9 monomethylation, AlphaScreen, 2 h | AID 504332, 2011; note: % is set by controls: 0 for no effect and ±100 for the full control effect; nearly all actives have a fitted effect of over 75% in size
# Target sequence (Q96KQ7 913-1193 limits assumed): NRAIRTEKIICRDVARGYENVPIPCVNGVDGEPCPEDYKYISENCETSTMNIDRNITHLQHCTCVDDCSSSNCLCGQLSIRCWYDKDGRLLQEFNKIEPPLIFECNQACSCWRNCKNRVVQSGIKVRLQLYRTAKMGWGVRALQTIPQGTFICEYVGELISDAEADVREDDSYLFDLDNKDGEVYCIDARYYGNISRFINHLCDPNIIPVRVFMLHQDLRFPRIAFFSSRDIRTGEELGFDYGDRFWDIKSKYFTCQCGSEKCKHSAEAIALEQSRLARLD
#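 Readings reflect AlphaScreen signal from monomethyl-H3K9 antibody detection. HMT at 20 nM; substrate b-H3K9 500 nM; cofactor SAM 20 uM; 2 h RT reaction; compounds tested as titrations in qHTS with 15 min preincubation.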
# L3MBTL1 block: qHTS Assay for the Inhibitors of L3MBTL1 | AID 485360, 2010 | AlphaScreen L3MBTL1–H3K9me1 peptide binding | 0.66% of 230,000 active | Potency, µM (highest dose often 57.1 µM), for the others: at the highest dose activity, negative = inhibition, hits mostly inhibitors | Lethal(3)malignant brain tumor-like protein 1 (Homo sapiens), Q9Y468; note: % is set by controls: 0 for no effect and ±100 for the full control effect; nearly all actives have a fitted effect of over 60% in size
#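 AlphaScreen proximity signal between nickel-chelate acceptor and streptavidin donor beads (final 10 ug/mL) reports binding of 50 nM L3MBTL1 to 75 nM biotin-H3 K9me1 peptide; complex incubated with compounds 30 min at room temperature; cefsulodin titration as control.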
# JMJD2A Tudor: qHTS Assay for Inhibitors of JMJD2A-Tudor Domain; Lysine-specific demethylase 4A (Homo sapiens), O75164; AlphaScreen JMJD2A-Tudor / H3K4me3 peptide binding; Potency, µM (top dose mostly 114 µM), without a hit: at the top dose activity change, negative = inhibition, hits mostly inhibitors; 4.4% of 390,000 active; AID 504339, 2011; note: % is set by controls: 0 for no effect and ±100 for the full control effect; nearly all actives have a fitted effect of over 50% in size
# HP1b chromo inh: HTS for Inhibitors of HP1-beta Chromodomain Interactions with Methylated Histone Tails. Chromobox protein homolog 1 (Homo sapiens), P83916. AlphaScreen HP1-beta / biotin-H3K9me3 peptide binding. Potency, µM (series often up to 114 µM), without a hit: at the highest dose activity change, negative = inhibition, most hits filed as inhibitors. 0.56% of 390,000 active; note: nearly all actives have a fitted effect of over 70% in size
# Target sequence (P83916 whole entry, looked up): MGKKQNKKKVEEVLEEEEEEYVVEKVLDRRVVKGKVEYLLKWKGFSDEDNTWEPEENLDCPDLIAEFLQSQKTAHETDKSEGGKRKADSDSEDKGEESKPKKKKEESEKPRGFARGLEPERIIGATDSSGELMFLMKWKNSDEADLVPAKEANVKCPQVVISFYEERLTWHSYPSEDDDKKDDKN
#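 AlphaScreen: HP1-beta (50 nM) preformed 30 min with biotin-H3(1-18)K9me3 peptide (50 nM) in PBS pH 7.4, 0.01% Tween-20. Compound added for 30 min at RT, then streptavidin donor/nickel chelate acceptor beads (10 ug/mL) for 30 min.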
# BAZ2B inh: qHTS Assay for Inhibitors of BAZ2B; Bromodomain adjacent to zinc finger domain protein 2B (Homo sapiens), Q9UIF8; AlphaScreen BAZ2B-H3K14Ac peptide displacement; Potency, µM (top dose mostly 114 µM), for inactives: at the top dose activity change, negative = inhibition, actives largely listed as inhibitors; 4.4% of 360,000 active; note: % is set by controls: 0 for no effect and ±100 for the full control effect; nearly all actives have a fitted effect of over 60% in size
#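 AlphaScreen luminescence quantifies BAZ2B engagement of H3K14Ac peptide; the protein and biotinylated peptide are both at 50 nM final, buffer PBS pH 7.4 with 0.01% Tween-20, all steps at room temperature.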
# The depositor's hits bear a star; ? = inconclusive; · = no result shown; [ ] = dose if it differs, or a comment. Calls come from the whole dose curve; as a rule, active = well fitted inhibition curve with a large enough effect; inconclusive = small, poorly fitted or top-dose-only effect; inactive = no such curve, though single readings can be large or run the other way. Potency is the fitted concentration of half-maximal effect.
SMILES,G9a inh,L3MBTL1 block,JMJD2A Tudor,HP1b chromo inh,BAZ2B inh
COC(=O)c1ccc(C)c(NC(=O)CSc2sc3c(O)cc(=O)[nH]c3c2C#N)c1,?,·,50µM*,-38%,50µM*
COc1cccc(C(=O)CSc2nccn2C)c1,50µM*,5%,-10%,5%,-9%
COc1ccc(/C=N\Nc2ccccc2[N+](=O)[O-])c(C(=O)O)c1OC,·,?,0%[11.4 µM],1%,?
CC1CC(C)(C)Nc2ccc(OC(=O)c3ccco3)cc21 (centres undefined),45µM*,?,?,-9%,?
Cc1ccccc1C(=O)NCc1ccc2c(c1)CCN2C(=O)c1ccc(F)cc1,6%[59 µM],·,-15%,14%,-8%
CC1CCN(c2ccc(C(=O)O)cc2N)CC1,79µM*,-3%,-25%,6%,50µM*
COCCN1C(=O)C(=O)/C(=C(/O)c2ccc(S(=O)(=O)N3CCOCC3)cc2)C1c1ccc(O)cc1 (centres undefined),71µM*,2%,3%,17%,?
Cc1ccc2oc(=O)cc(CN3CCN(Cc4ccccc4)CC3)c2c1,50µM*,·,-19%,18%,-2%
CC(C)COc1ccc(C(=O)Nc2cccc(-c3nc4ccccc4[nH]3)c2)cc1,4%[59 µM],·,-16%,21%,-1%
COCCCN1C(=O)C(=O)/C(=C(/O)c2ccc(S(=O)(=O)N3CCCCC3)cc2)C1c1ccc(OC)cc1 (centres undefined),·,·,-28%,20%,-3%
CCNC(=O)/C(C#N)=C/c1c(N2CCN(c3ccc(OC)cc3)CC2)nc2c(C)cccn2c1=O,40µM*,·,20µM*,?,35µM*
COC(=O)c1c(NC(=O)C2CC2)sc2c1CCN(C(C)=O)C2,45µM*,-2%,-11%,39%,0%
CCN1CCN(c2nc3c(c(=O)n(C)c(=O)n3C)n2Cc2cccc3ccccc23)CC1,40µM*,-12%,-5%,18%,-5%
O=C(NCc1ccc(F)cc1)C1CCN(S(=O)(=O)c2ccc(Br)s2)CC1,11%,·,8%,31%,9%
Fc1ccc(CSc2nnc(-c3ccccn3)o2)cc1,10%[59 µM],0%,1%,47%,-5%
O=C(Nc1nc(-c2ccc3c(c2)OCCO3)cs1)C1CC(=O)N(c2ccc3c(c2)OCCO3)C1 (centres undefined),·,·,-19%,6%,·
N#C/C(=C\c1ccc(O)c(O)c1)C(=O)Nc1cccc2ncccc12,8.9µM*,·,?,-8%,?
Cc1ccsc1/C=N/n1c(-c2ccccc2)n[nH]c1=S,1.8µM*,-6%,28µM*,11%,3%
COc1ccc(OCC(=O)N/N=C2\CCCCc3ccccc32)cc1,-7%,-2%[11.4 µM],14µM*,8%,-31%
O=C(COC(=O)CCNS(=O)(=O)c1ccc(Cl)cc1)Nc1ccccc1OC(F)F,1%,7%,-3%,24%,9%
O=c1c2ccccc2sn1-c1cc(S(=O)(=O)N2CCOCC2)ccc1N1CCOCC1,·,-5%,4µM*,8.9µM*,3.5µM*
COCCn1c(C)cc2c(c1=O)C(c1ccccc1F)C(C#N)=C(N)O2 (centres undefined),-1%[12.7 µM],-3%,-6%,28%,6%
COc1ccc(-c2ccc(OC)c([C@H]3[C@H]4C=CC[C@@H](C)[C@@H]4C(=O)N3Cc3ccccc3)c2)cc1C,12%[59 µM],·,-12%,38%,-11%
COc1ccc(/C=C2\SC(N)=NC2=O)cc1Cl,-28%,·,-22%,39%,-17%
CCN(CC)C(=O)Cn1cc(S(=O)(=O)CC(=O)NC2CCCCC2)c2ccccc21,-28%,-3%,-2%,25%,-6%
SMILES,G9a inh,L3MBTL1 block,JMJD2A Tudor,HP1b chromo inh,BAZ2B inh
COc1cc(OC)c(NS(=O)(=O)c2coc(C(N)=O)c2)cc1Cl,71µM*,·,-30%,36%,-6%
O=C(CSc1ccc(-c2cccs2)nn1)Nc1cccc(F)c1,18µM*,·,-16%,26%,-38%
CC12COC3(P(=O)(c4ccccc4)c4ccccc4)CC1CCC23CP(=O)(c1ccccc1)c1ccccc1 (centres undefined),?,-5%,-23%,9%,71µM*
Cc1cc(C)n2nc(SCC(=O)NC3CCCCC3)nc2n1,45µM*,·,23%,53%,-1%
COc1ccc(C2c3sc(=O)[nH]c3SC3C(=O)N(c4ccccc4)C(=O)C32)cc1 (centres undefined),8.9µM*,-10%,?,-15%,?
O=[N+]([O-])c1ccc(N=Nc2c(O)[nH]c3ccc(F)cc23)cc1,40µM*,·,?,-39%,-32%
O=C(O)C1Cc2ccccc2CN1C(=O)COc1ccc(Cl)cc1Cl (centres undefined),25µM*,·,-17%,12%,-31%
Cc1cc(C)nc(SCc2nnc(SCC(=O)Nc3nc(-c4ccccc4)cs3)n2-c2ccccc2)n1,?,·,79µM*,-2%,1%
CCC(=O)N1CCc2cc(CNS(=O)(=O)c3ccc(CC(C)C)cc3)ccc21,11%[59 µM],·,-8%,25%[57 µM],0%
COc1ccc(-c2nc3cnc(Oc4cccc(Cl)c4)nc3n(C[C@H]3CCCO3)c2=O)cc1,1%[0.501 µM],·,·,·,·
CCOc1cc(CNc2ccc3c(c2)OCCO3)cc(Br)c1OC,4µM*,·,40µM*,-69%,22µM*
COc1ccc(C2C=C(c3ccc(Cl)cc3)Nc3nc(NC(C)=O)nn32)cc1 (centres undefined),?,-9%,·,·,32µM*
O=[N+]([O-])c1cc([N+](=O)[O-])c(Oc2cccc(Cl)c2Cl)cc1NN1CCCCC1,?,-6%,?,-18%,?
COc1cc(NC(=O)c2c(-c3ccc(C)cc3)nnc3ccccc23)cc(OC)c1OC,11%[59 µM],·,-3%,20%,-1%
O=S(=O)(CCN1C=CC(C(F)(F)F)=NCC1)c1ccc(Cl)cc1Cl,-32%,4%,-13%,29%,-2%
CCOc1cc(C2C3=C(CCCC3=O)N(C)C3=C2C(=O)CCC3)cc(Cl)c1O,?,-13%,5%,18%,5%
Cn1c(SCC(=O)Nc2ccc3c(c2)OCCO3)nnc1C(F)(F)F,?,8%,4%,43%,8%
CCc1cccc(CC)c1NC(=S)/C(=C(\[O-])c1ccc(Cl)s1)[n+]1ccccc1,45µM*,-10%,?,-16%,?
O=C(O)CCN1CCc2ccccc21,?,?,-14%,2%,?
Cc1cc(C)c(NC(=O)C[C@H](CC(=O)O)c2cccc3ccccc23)c(C(=O)N2CCC3(CCCC3)CC2)c1,1%[12.7 µM],·,·,·,·
Clc1ccc(OCCCN2CCCCC2)c(Br)c1,3.5µM*,-1%,4µM*,?,79µM*
O=C(O)CC(NC(=S)NCc1ccccc1)C(=O)O (centres undefined),?,·,-2%,36%,-16%
NC(=S)N/N=C/c1c(O)ccc2ccccc12,·,·,56µM*,43%,2.5µM*
COc1cc(/C=C2\SC(=S)N(CCC(=O)N3CCN(C)CC3)C2=O)cc(OC)c1OC,50µM*,·,?,?,-13%
CC(=O)N1C(=O)/C(=C2\SC(=S)N(c3c(C)n(C)n(-c4ccccc4)c3=O)C2=O)c2ccccc21,4µM*,4%,-20%,?,-34%
CCc1cccc(CC)c1NC(=O)c1ccc2c(c1)CCN2S(=O)(=O)c1ccccc1,2.5µM*,·,-12%,7%,1%
OCCN(CC#CC(O)(c1ccccc1)c1cccc(F)c1)CCO (centres undefined),·,12%,?,-5%,79µM*
